# Test results from patent US20220289795, “EFFICIENT METHOD FOR PREPARING PPR PROTEIN AND USE OF THE SAME” (EditForce, Inc., published 2022).
# Molecular target: T1, NL_v2_PPR11 (Artificial Sequence)
# T1 chain: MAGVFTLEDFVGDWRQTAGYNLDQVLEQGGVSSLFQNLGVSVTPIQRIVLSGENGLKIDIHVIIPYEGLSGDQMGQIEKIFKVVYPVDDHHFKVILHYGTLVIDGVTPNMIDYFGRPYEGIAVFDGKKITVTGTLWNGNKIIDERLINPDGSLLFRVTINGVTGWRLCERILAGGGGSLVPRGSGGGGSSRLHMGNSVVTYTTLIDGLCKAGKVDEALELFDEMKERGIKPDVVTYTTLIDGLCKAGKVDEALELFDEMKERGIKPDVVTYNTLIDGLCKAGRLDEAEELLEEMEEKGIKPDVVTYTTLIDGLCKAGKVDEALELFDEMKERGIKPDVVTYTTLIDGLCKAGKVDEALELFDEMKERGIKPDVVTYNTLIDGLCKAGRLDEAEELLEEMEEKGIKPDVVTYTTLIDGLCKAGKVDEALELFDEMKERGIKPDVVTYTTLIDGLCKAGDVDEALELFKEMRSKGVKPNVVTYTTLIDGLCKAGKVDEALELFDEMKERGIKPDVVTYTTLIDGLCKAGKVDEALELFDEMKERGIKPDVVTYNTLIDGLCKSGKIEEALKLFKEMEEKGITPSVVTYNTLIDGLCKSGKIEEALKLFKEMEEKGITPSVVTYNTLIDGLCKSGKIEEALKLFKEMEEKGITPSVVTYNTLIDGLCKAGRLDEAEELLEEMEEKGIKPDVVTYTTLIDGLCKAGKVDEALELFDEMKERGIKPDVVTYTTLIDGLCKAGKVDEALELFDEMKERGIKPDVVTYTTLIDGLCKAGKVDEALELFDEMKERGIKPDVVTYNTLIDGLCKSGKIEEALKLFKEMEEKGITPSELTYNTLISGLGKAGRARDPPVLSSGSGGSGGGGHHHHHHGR
# Test: RPB-ELISA
# Details: tags: N-terminal luciferase, C-terminal 6xHis; label: 5'-biotin; ssRNA
# Procedure: RNA probes consisting of a designed 30-base sequence containing 18 bases of the target sequence and modified by biotinylation at the 5′ end (RNA_1, RNA_2, RNA_3, RNA_4, and RNA_5, SEQ ID NOS: 61 to 65) were synthesized (Grainer). To a streptavidin-coated plate (Thermo fisher), the 5′-end biotinylated RNA probes were added, reaction was allowed at room temperature for 30 minutes, and the plate was washed with a lysis buffer (20 mM Tris-HCl, pH 7.6, 150 mM NaCl, 5 mM MgCl₂, 0.5% NP-40, 1 mM DTT, 0.1% BSA). For background measurement, wells to which RNA was not added, but 100 μL of the lysis buffer, 1 μL of 100 mM DTT, and 1 μL of 40 unit/4 RNase inhibitor (Takara, 2313A) were added were also prepared. Then, 200 μL of a blocking buffer (20 mM Tris-HCl, pH 7.6, 150 mM NaCl, 5 mM MgCl₂, 0.5% NP-40, 1 mM DTT, 1% BSA) was added, and the plate surface was blocked at room temperature for 30 minutes. Then, 100 μL of E. coli lysate containing luciferase-fused PPR protein having a luminescence level of 1.5×10⁸ LU/μL was added to each well, and the binding reaction was allowed at room temperature for 30 minutes. The well was washed 5 times with 200 μL of a washing buffer (20 mM Tris-HCl, pH 7.6, 150 mM NaCl, 5 mM MgCl₂, 0.5% NP-40, 1 mM DTT). […] The background (luminescence signal value obtained with adding the PPR protein and without adding RNA) was subtracted from the luminescences of the samples to which a solution containing each RNA and PPR protein was added, and the obtained values were used as the binding powers between the PPR protein and RNA.
# By using the v2 motif, PPR proteins for 23 kinds of target sequences (T_1 to T_3, and T_5 to T_24, SEQ ID NOS: […]) were prepared (NL_v2_PPR1 to 3, and NL_v2_PPR5 to 24, SEQ ID NOS: 56 to 58 and 70 to 88), and RPB-ELISA was used to analyze bindings of all the combinations. The experimental method was the same as that used in Example 3.
row,Sequence,binding signal [log2 luminescence]
1,GGUUAGAGAUACAGUGUG,20.4
